Screening results from PubChem BioAssay.
Most compounds without a hit are left out; they make up all but 2.6% or so of the library.
TWEAK Fn14 block: inhibitors of TWEAK-Fn14 interaction signaling; TWEAK-stimulated Fn14 reporter cells, luciferase luminescence, 8 h; inhibition, % at 10 µM; 360,000 tested, 2% active; AID 1159606; in the data active = inhibition above about 50%
TROY signal inh: inhibitors of TROY-dependent NF-kB signaling | Q293 LMP1-TROYcd NF-kB luciferase reporter, 4 h | inhibition, % at 10 µM | 360,000 tested, 0.98% active | AID 1347056;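 active = compounds whose plate-normalised and pattern-corrected inhibition of the luciferase reporter signal at the single screening dose is 50% or more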
LMP1 NFkB inh: reduces LMP1-driven NF-kappaB luciferase signal; LMP1-induced NF-kappaB luciferase reporter cells, luminescence; inhibition, % at 12.5 µM; 350,000 tested, 0.69% active; in the data active = inhibition above about 41%; inconclusive = no clear call, values can overlap the other calls;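 also: 0% = neutral control wells and 100% = reference inhibitor control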
EWS-Fli block: inhibitors of EWS/Fli oncoprotein transcriptional activity. A673 NR0B1-luciferase reporter, viability-normalised. inhibition, % at 12.6 µM. 350,000 tested, 0.67% active;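 active = mean inhibition of at least 50% after viability correction, with every replicate also passing that limit; inconclusive = mean reaches 50% but only one of two replicates passes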;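 also: firefly luciferase signal divided by Alamar Blue viability fluorescence both relative to DMSO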
LGR2 antag: blocks bursicon-induced cAMP signaling via Drosophila LGR2. HEK293 LGR2, CRE-luciferase, bursicon-stimulated, 4 h. inhibition, % at 9.99 µM. 380,000 tested, 0.35% active. AID 720647;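 active = drop in luminescence signal, shown as inhibition above about 50% in the replicate tests, limit read from the data, passing the limit was not always enough; inconclusive = probably only some replicates passing the limit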;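 also: agonist challenge used bursicon conditioned medium at about half maximal strength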
Numbers without * were called inactive; ? = inconclusive; . = not tested or not shown.

SMILES	TWEAK Fn14 block	TROY signal inh	LMP1 NFkB inh	EWS-Fli block	LGR2 antag
COc1cc(C(=O)N2CCN(c3cccc(C)c3C)CC2)cc(OC)c1OC	2	8	11	61*	6
CN(Cc1ccccc1)C(=O)NC1CCCCC1	9	-10	3	.	.
C[C@@H]1CN([C@H](C)CO)C(=O)c2cc(NS(=O)(=O)c3cccs3)ccc2O[C@@H](C)CCCCO[C@H]1CN(C)C(=O)Nc1ccc(F)cc1	.	.	.	-1	-9
CCc1c(C2(O)CCCCC2)[nH]c2ccc(C(F)(F)F)cc12	16	56*	-9	-17	4
Cc1cccc(C)c1NC(=O)c1nc(S(=O)(=O)Cc2ccccc2)ncc1Cl	74*	53*	44*	73*	19
C[C@H]1CN([C@@H](C)CO)C(=O)Cc2cc(NC(=O)Nc3ccc4c(c3)OCO4)ccc2O[C@H]1CN(C)S(=O)(=O)c1ccccc1	.	.	.	55*	12
CCn1c(C)cc(/C=C2/SC(=S)NC2=O)c1C	-28	11	-1	79*	2
CC(=O)NCCc1ccc(S(=O)(=O)N2CCCC2)cc1	82*	1	0	.	.
Cc1ccc(C)c(-c2cc(C(=O)Nc3sc(C)c(C)c3C(N)=O)c3ccccc3n2)c1	66*	72*	21	.	?
Cc1cccc(NC(=O)CSc2nc3ccccc3c3nc(CCc4c(C)n[nH]c4C)nn23)c1	60*	1	22	.	.
Cc1c(CCC(=O)N2CCC(C(=O)NCCCCCC(=O)O)CC2)c(=O)oc2cc3oc4c(c3cc12)CCCC4	24	2	3	.	3
O=C(CCCc1ccccn1)c1ccccc1	84*	43	27	30	44
C[C@@H]1CN([C@@H](C)CO)C(=O)c2cccc(NS(=O)(=O)c3ccc(Cl)cc3)c2O[C@@H]1CN(C)S(=O)(=O)c1cccs1	.	.	.	-1	-6
CN=CC1=C(O)c2ccccc2C1=O	-5	30	0	.	.
COc1ccc(CNC(=O)[C@H](C)N2C(=O)N3CCc4c([nH]c5ccc(OC)cc45)[C@@]3(C)C2=O)cc1	20	12	6	-1	.
Cn1c(=O)[nH]c(=O)c2c1nc(CN1CCN(c3cccc(Cl)c3)CC1)n2CCCc1ccccc1	2	11	-8	2	12
O=C(N[C@H]1C=C[C@H](CC(=O)N2CCOCC2)O[C@H]1CO)c1ccc2c(c1)OCO2	.	.	.	3	-2
Cc1ccc(NC(=O)CSc2nnc(NC(=O)C(C)C)s2)c(C)c1	0	-7	63*	4	-7
N#CC1=C(N)N2C(=C(C#N)C1c1cccc(Br)c1)Nc1ccccc12 (configuration not stated)	94*	73*	52*	36	26
N/C(=N\OC(=O)COc1ccc(Br)cc1Cl)c1ccccn1	66*	22	-7	.	?
CCC(C)(C(=O)NC1CCCC1)N(Cc1ccco1)C(=O)c1ccc2c(c1)OCO2 (configuration not stated)	-34	10	3	.	.
O=C(NCCc1ccc([N+](=O)[O-])cc1)c1ccccc1	-9	-8	-2	-34	-23
COc1cccc(N2CCN(c3ncnc4c3[nH]c3ccc(F)cc34)CC2C)c1 (configuration not stated)	104*	86*	70*	.	.
CNC(=O)C[C@@H]1CC[C@@H]2[C@@H](COc3ccc(NC(=O)NC4CCCC4)cc3C(=O)N2C)O1	.	.	.	-3	9
O=C(NCCc1cccs1)c1ccc(Cl)c(Cl)c1	-1	-65	-28	-73	-101
SMILES	TWEAK Fn14 block	TROY signal inh	LMP1 NFkB inh	EWS-Fli block	LGR2 antag
C[C@@H]1CN([C@H](C)CO)S(=O)(=O)c2ccc(-c3ccccc3)cc2O[C@H]1CN(C)Cc1ccccn1	.	.	.	73*	6
C/C=C/c1ccc2c(c1)O[C@@H](CN(C)C(=O)Nc1ccc(F)cc1)[C@@H](C)CN([C@@H](C)CO)S2(=O)=O	.	.	.	-20	-69
Cc1ccc(NC2=Nc3ccccc3CC2)cc1	72*	61*	1	.	.
CN(C)c1ccc(C(=O)n2nnc3ccccc32)cc1	94*	7	13	.	.
C[C@H](CO)N1C[C@H](C)[C@H](CN(C)CC2CCCCC2)Oc2ccc(NC(=O)Nc3ccc(F)cc3)cc2CC1=O	.	.	.	60*	15
Cc1ccc(N(C)S(=O)(=O)c2ccc(-c3cc(C)no3)s2)cc1	-9	3	-2	54*	-11
COc1ccccc1C(=O)Oc1cc(N)n(S(=O)(=O)c2ccccc2)n1	4	19	1	3	-2
CNC(=O)COC(=O)/C=C/c1cn(-c2ccccc2)nc1-c1ccc2c(c1)OCCO2	8	0	-3	1	-14
COCC(=O)N1[C@H](CNC(=O)c2ccccn2)[C@@H](c2ccccc2)[C@@H]1CO	.	.	.	-1	-2
C[C@@H]1CN([C@@H](C)CO)C(=O)c2ccccc2-c2ccccc2CO[C@H]1CN(C)C(=O)[C@@H]1CCCN1C	.	.	.	-6	8
COc1cccc(/C=N/NC(=O)CSCC(=O)Nc2ccccc2)c1O	-16	-8	47*	8	11
CNC1=C(N(C(C)=O)c2ccc(Br)cc2)C(=O)c2ccccc2C1=O	91*	64*	25	.	13
O=S(=O)(Nc1nc2ccccc2nc1Nc1cccc(S(=O)(=O)N2CCCCC2)c1)c1ccccc1	77*	68*	4	22	46
Cn1nnnc1Sc1ncnc2scc(-c3cccc(Br)c3)c12	99*	67*	78*	?	4
COC(=O)[C@]1(C)N[C@H](CN(C)S(=O)(=O)c2ccc(C(F)(F)F)cc2)[C@@H]2C(=O)N(C)C(=O)[C@@H]21	-11	-25	-12	-6	-2
COc1ccc(S(=O)(=O)N(C)C[C@H]2Oc3ccc(NS(C)(=O)=O)cc3CC(=O)N([C@H](C)CO)C[C@H]2C)cc1	.	.	.	0	-7
COc1ccc(N2C(=S)N(C(=O)c3ccccc3)C(=Nc3ccccc3)C2=Nc2ccccc2)cc1	75*	25	31	.	.
N=c1oc2cc(O)ccc2cc1C(=O)Nc1nc2ccccc2s1	53*	50*	-36	-44	-15
CC1CCN(S(=O)(=O)c2ccc3c(c2)C(=NO)c2cc(S(=O)(=O)N4CCC(C)CC4)ccc2-3)CC1	-127	-17	-166	.	.
O=C1C=CC(=O)c2c(O)c(N3CCN(CCOCCO)CC3)c(Br)c(O)c21	-6	16	82*	?	6
O[C@H]1C[C@H](c2ccccc2)N(CC2CCCCC2)C[C@@H]1n1cc(C2CC2)nn1	64*	-19	2	-17	18
CCN(C(=O)CSc1nnc(NCc2ccccc2)s1)C1CCS(=O)(=O)C1 (configuration not stated)	8	9	-3	10	-3
Cc1ccc(C2=NN(C(=O)CN3CCN(C4CCS(=O)(=O)C4)CC3)C(c3ccco3)C2)cc1 (configuration not stated)	71*	66*	35	-1	-34
CCCNC(=O)N1CC2(CCN(CC3CC3)CC2)c2c(n(C)c3cc(OC)ccc23)[C@@H]1CO	.	.	.	0	-11
COc1ccccc1NC(=O)C1CCCN1S(=O)(=O)c1cccc2nsnc12 (configuration not stated)	-1	-11	-1	.	.
OC(COCC(F)(F)C(F)(F)C(F)(F)C(F)F)Cn1c2ccc(Cl)cc2c2cc(Cl)ccc21 (configuration not stated)	64*	57*	-41	.	.
